Experimental findings from PubChem BioAssay (NCATS) are described below.

Each structure is given as a SMILES string. Inconclusive results are not listed. Active and inactive are the calls of the source. The call rests on the fitted dose curve; in most records, active means well fitted cell-killing curve with a large enough effect; inconclusive means small, poorly fitted or top-dose-only effect, or effect the other way; inactive means no such curve, though single readings can be large or run the other way.
Potency means the concentration at half of the fitted maximal effect.

The nature of this experiment: Quantitative High-Throughput drug screen in 47 multiple myeloma cell lines against the NCATS MIPE library collection: OCIMY7_PLB cell viability assay (AID 1918987). Further: nearly all actives have a fitted effect of over 65% in size. Particulars: OCI-MY7 myeloma viability, CellTiter-Glo ATP, 48 h; viability (% of DMSO): at 45.8 µM (top of the series). An excerpt: PI: Beverly A. Mock Ph.D.
Laboratory of Cancer Biology and Genetics,
Center for Cancer Research, National Cancer Institute,
National Institute of Health, Bethesda, Maryland
Drug resistance and disease progression are common in multiple myeloma (MM) patients, underscoring the need for new therapeutic combinations. […] We hypothesized that effective combinations would reduce MYC expression and enhance p16 activity. […] These preclinical data identify potentially useful drug combinations for evaluation in drug-resistant MM and reveal potential mechanisms of combined drug sensitivity.
Described herein is the primary MIPE qHTS used to cherrypick compounds. Validated compounds were then further tested for potential synergistic activiy.
[1] Peat TJ, Gaikwad SM, Dubois W, Gyabaah-Kessie N, Zhang S, Gorjifard S, Phyo Z, Andres M, Hughitt VK, Simpson RM, Miller MA, Girvin AT, Taylor A, Williams D, D'Antonio N, Zhang Y, Rajagopalan A, Flietner E, Wilson K, Zhang X, Shinn P, Klumpp-Thomas C, McKnight C, Itkin Z, Chen L, Kazandijian D, Zhang J, Michalowski AM, Simmons JK, Keats J, Thomas CJ, Mock BA. Drug combinations identified by high-throughput screening promote cell cycle transition and upregulate Smad pathways in myeloma. Cancer Lett. 2023 Aug 1;568:216284. doi: 10.1016/j.canlet.2023.216284. Epub 2023 Jun 24. PMID: 37356470; PMCID: PMC10408729.
SEQUENCE No. (e.g., 1, 2, 3, etc.); […] (e.g., Cells, Incubation, Reagent, etc.); VALUE and DESCRIPTION.
1; Cells; 5 uL; white, solid bottom 1536-well Greiner assay plate.
2; Compounds; 23 nL; Kalypsis pin tool (Wako USA) equipped with a 1536-well pin head to transfer to the assay plates.
3; Incubation; 48 hours; 37C incubation.
4; Reagent;5uL; CellTiter Glo (Promega).
5; Detector; 425V; Luminescence; Viewlux PerkinElmer.
NOTES (numbers refer to Sequence numbers above)
1. The cell-based screening methods employed in this study were like those previously published. Briefly, the corresponding myeloma cell lines were screened in 1,536-well plates with 500 cells, 5-uL per well for inhibition of cell viability (assessed by measuring ATP levels with CellTiterGlo).
2. NCATS MIPE 4.0 library of approved and investigational drugs were added using the Kalypsis pin tool. Wells treated with DMSO only for 100% viability and media only for 0% viability were used as controls.
3. The assay plates were covered and incubated for 48 hours in a 37C, 5% CO2 incubator with controlled humidity.
4. After 48 hours, CellTilter-GloTM luminescent substrate mix (Promega) reagent was added to the assay plate and plates we incubated for 5 min at room temperature.
5. Signal was measured as median relative luminescence units on a ViewLux (PerkinElmer) multiplate reader.
[1] Heske CM, Davis MI, Baumgart JT, Wilson K, Gormally MV, Chen L, Zhang X, Ceribelli M, Duveau DY, Guha R, Ferrer M, Arnaldez FI, Ji J, Tran HL, Zhang Y, Mendoza A, Helman LJ, Thomas CJ. Matrix Screen Identifies Synergistic Combination of PARP Inhibitors and Nicotinamide Phosphoribosyltransferase (NAMPT) Inhibitors in Ewing Sarcoma. Clin Cancer Res. 2017 Dec 1;23(23):7301-7311. doi: 10.1158/1078-0432.CCR-17-1121. Epub 2017 Sep 12. PMID: 28899971; PMCID: PMC6636827.
`CN1CC(=O)NC1=NC(=O)Nc1cccc(Cl)c1`: the Potency was 13.2 µM (active). On the same count and under the same terms, the figure for `C[C@@H]1[C@H](O)[C@@H](C)C=CC=CC=CC=CC=CC=CC=C[C@H](O[C@@H]2O[C@H](C)[C@H](O)[C@H](N)[C@@H]2O)C[C@@H]2O[C@](O)(C[C@@H](O)C[C@@H](O)[C@H](O)CC[C@@H](O)C[C@@H](O)CC(=O)O[C@H]1C)C[C@H](O)[C@@H]2C(=O)O` is 11.8 µM (active).

Regarding `COc1c(C)cnc(Cn2cnc3c(Cl)nc(N)nc32)c1C`, the Potency was 0.0418 µM (active). Same read-out and setting: the figure for `CC(C)Oc1cc(Nc2nc(N[C@@H](C)c3ccc(F)cn3)ncc2Cl)[nH]n1` is 4.18 µM (active). On to `CCOC(=O)[C@H](CCc1ccccc1)N[C@@H](C)C(=O)N1CCCC1C(=O)O` (stereo not given in full), for which the “viability (% of DMSO)” value is 143% (inactive). On to `COc1cc(CNC(=O)CCCCC=CC(C)C)ccc1O`, for which the Potency is 14.8 µM (active). On to `COc1cc2c(cc1OC)CC(=O)N(CCCN(C)C[C@H]1Cc3cc(OC)c(OC)cc31)CC2`, for which the “viability (% of DMSO)” value is 76.7% (inactive). In the case of `C=CC[N+]1([C@H]2C[C@H]3[C@@H]4CC[C@H]5C[C@H](O)[C@@H](N6CCOCC6)C[C@]5(C)[C@@H]4CC[C@]3(C)[C@H]2OC(C)=O)CCCC1`, the “viability (% of DMSO)” value was 214% (inactive). Same read-out and setting: the figure for `CC(=O)OCC(=O)[C@@]12OC(C)(C)O[C@H]1C[C@H]1[C@@H]3C[C@H](F)C4=CC(=O)C=C[C@]4(C)[C@@]3(F)[C@@H](O)C[C@@]12C` is 143% (inactive).

As to `Cc1ccccc1C(=O)c1ccc(Nc2ccc(Br)cc2N)cc1Cl`, the Potency is 11.8 µM (active). Same read-out and setting: next, `O=S(=O)(NCCNCC=Cc1ccc(Br)cc1)c1cccc2cnccc12`: 23.5 µM (active).

Consider `CC(C)=CCCC(C)=CCCC(C)=CCCC(C)=CCCC(C)=CCCC(C)=CCCC(C)=CCCC(C)=CCCC(C)=CCO`, for which the “viability (% of DMSO)” value is 245% (inactive).

With `Clc1ccc(C2(c3ccc(-c4cn[nH]c4)cc3)CCNCC2)cc1`, the Potency is 1.05 µM (active). On the same count and under the same terms, next, `CCOC(=O)N1CCN([N+]([O-])=NOc2cc(ON=[N+]([O-])N3CCN(C(=O)OCC)CC3)c([N+](=O)[O-])cc2[N+](=O)[O-])CC1`: 2.96 µM (active).

For the compound `CN1c2ccccc2C(=O)N2CCc3c([nH]c4ccccc34)C21` (stereo not given), the Potency is 20.9 µM (active).

`O=C(Nc1ncc(SCCN2CCCC2)s1)[C@]1(c2ccc(S(=O)(=O)C3CC3)cc2)C[C@@H]1C1CCCCC1`: the Potency is 18.7 µM (active). `Cc1ccc(NC(=O)Nc2cc(C(F)(F)F)ccc2F)cc1Nc1ccc2c(c1)NC(=O)C2=Cc1ccc[nH]1`: the Potency was 2.96 µM (active). On the same count and under the same terms, next, `COc1ccc2cc1Oc1ccc(cc1)C[C@H]1c3cc(c(OC)cc3CCN1C)Oc1c(OC)c(OC)cc3c1[C@H](C2)N(C)CC3`: 16.6 µM (active); `CCC(C)SSc1ncc[nH]1` (stereo not given): 3.72 µM (active); `FC(F)(F)c1ccc(C=Cc2nc(COc3ccc(CCCCn4ccnn4)cc3)co2)cc1`: 0.132 µM (active). The same measure, in the same setting: next, `CCC(=O)N1CCN(c2ccc(-n3c(=O)ccc4cnc5ccc(-c6cnc7ccccc7c6)cc5c43)cc2C(F)(F)F)CC1`: 16.6 µM (active).

Turning to `CN[C@@H]1[C@@H](O)[C@@H](O[C@@H]2[C@@H](O)[C@H](O[C@H]3O[C@H](CN)[C@@H](O)[C@H](O)[C@@H]3O)[C@@H](N)C[C@@H]2NC(=O)[C@@H](O)CN)OC[C@]1(C)O`, the “viability (% of DMSO)” value is 102% (inactive). `Cc1ccc(NC(=O)c2ccc(CN3CCN(C)CC3)cc2)cc1Nc1nc(-c2cccnc2)cs1`: the Potency is 14.8 µM (active).

As for `Cc1nc(NC(=O)N2CCC[C@@H]2C(N)=O)sc1-c1csc(C(C)(C)C)n1`, the Potency is 3.32 µM (active). Take `O=C1C(CCC(O)c2ccc(F)cc2)C(c2ccc(O)cc2)N1c1ccc(F)cc1` (stereo not given): the “viability (% of DMSO)” value is 64.1% (inactive).

In the case of `CCOC(=O)N1c2ccc(C(F)(F)F)cc2[C@@H](N(Cc2cc(C(F)(F)F)cc(C(F)(F)F)c2)C(=O)OC)C[C@H]1CC`, the “viability (% of DMSO)” value is 61.7% (inactive).

As to `Fc1ccc(C(c2ccc(F)cc2)N2CCN(CC=Cc3ccccc3)CC2)cc1`, the Potency is 13.2 µM (active). Same read-out and setting: the figure for `CC1(C)C(N(O)C(=O)Nc2ccc(Cl)cc2)N(c2ccc(Cl)cc2)C(=O)N1CC(=O)NN=CC=Cc1ccc([N+](=O)[O-])o1` (stereo not given) is 5.9 µM (active); for `O=[N+]([O-])c1ccc(Nc2ccccc2-c2ccccc2)c2nonc12` it is 18.7 µM (active). Regarding `CC=C1C2C=C(C)CC1(N)c1ccc(=O)[nH]c1C2` (stereo not given), the “viability (% of DMSO)” value was 181% (inactive). In the case of `CC(=O)O[C@]1(C(C)=O)CC[C@H]2[C@@H]3C=C(Cl)C4=CC(=O)[C@@H]5C[C@H]5[C@]4(C)[C@@H]3CC[C@@]21C`, the Potency is 9.35 µM (active).

Regarding `COc1c(C)c2c(c(O)c1CC=C(C)CCC(=O)OCCN1CCOCC1)C(=O)OC2`, the Potency was 3.72 µM (active). As to `CON(C)C(=O)N1N=C(c2cc(F)ccc2F)S[C@]1(CCCN)c1ccccc1`, the “viability (% of DMSO)” value was 63.3% (inactive). With `Cc1c(C(=O)Nc2ccc(N3C[C@@H](C)O[C@@H](C)C3)nc2)cccc1-c1ccc(OC(F)(F)F)cc1`, the Potency was 9.35 µM (active). The same measure, in the same setting: next, `N#Cc1c(N(CC(=O)O)CC(=O)O)sc(C(=O)O)c1CC(=O)O`: 8.33 µM (active); `O=C(Nc1cccc(Cl)c1)Nc1ncc(CCNc2ncnc3ccsc23)s1`: 0.264 µM (active). Same read-out and setting: the figure for `CC(C)CN(C[C@@H](O)[C@H](Cc1ccccc1)NC(=O)O[C@H]1CO[C@H]2OCC[C@H]21)S(=O)(=O)c1ccc(N)cc1` is 2.96 µM (active); for `O=c1[nH]c(=O)n([C@H]2C[C@@H](O)[C@@H](CO)O2)cc1C(F)(F)F` it is 7.43 µM (active). Turning to `CCOC(=O)[C@H]1O[C@H]1C(=O)N[C@@H](CC(C)C)C(=O)NCCC(C)C`, the “viability (% of DMSO)” value was 110% (inactive). The same measure, in the same setting: the figure for `C[C@H](CCC(=O)O)[C@H]1CC[C@H]2[C@H]3[C@@H](CC[C@]12C)[C@@]1(C)CC[C@@H](O)C[C@H]1C[C@@H]3O` is 180% (inactive).
